The results in this text go back to PubChem BioAssay (NCI).

Compounds without any hit were thinned out: in the full panel of roughly 83,000, 20% have a hit.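 Compound tested at a single concentration for 48 hours in 96-well plates; a percent growth value below 10 was scored as active.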 Unmarked numbers belong to inactive results. The source made the active and inactive calls.

Common to all, as to experiment: NCI-60 one-dose screen, 48 h (100 = growth as untreated, 0 = no growth, -100 = all killed)
The test system of one test is DU-145 prostate. As to conditions: 10 µM unless noted.
The next test deals with K-562 leukemia. As to conditions: 10 µM unless noted.
A further test relates to MALME-3M melanoma. As to conditions: 10 µM unless noted.
Another test has as its system MDA-MB-231 breast. As to conditions: 10 µM unless noted.
In a further test the test system is SF-268 CNS. The following applies: 10 µM unless noted.
The next test deals with SF-295 CNS. The following applies: 10 µM unless noted.
In a further test the test system is SF-539 CNS. As to conditions: 10 µM unless noted.
Another test relates to M14 melanoma. As to conditions: 10 µM unless noted.
For another test, the system named is RXF 393 renal. As to conditions: 10 µM unless noted.
For the next test, the system named is UACC-257 melanoma. The following applies: 10 µM.

For `OCc1c(-c2ccccc2)nc2sccn12`, the growth is 109% in the test on DU-145 prostate; 123% with K-562 leukemia; 109% with MALME-3M melanoma; 109% in the test with MDA-MB-231 breast; 102% in the test with SF-268 CNS; 112% in the test with SF-295 CNS. Besides, the values for the growth with SF-539 CNS and in the test on M14 melanoma were 73.7% and 102%, respectively.
For the compound `CCCCCCCCCCCCCCCCCCOc1cccc(CCOP(=O)(O)OCC[N+](C)(C)C)c1`, the growth was 95.9% with DU-145 prostate; 116% in the test on K-562 leukemia; 101% in the test with MALME-3M melanoma; 95.5% in the test on MDA-MB-231 breast; 68% with SF-268 CNS; 87.2% with SF-295 CNS. Further, the results for the growth in the test with SF-539 CNS and with M14 melanoma were 95.1% and 93.4%, respectively.
For the compound `c1cncc(CNc2ccccc2-c2nnc(Nc3ccc4c(c3)OCCO4)o2)c1`, the growth in the test with DU-145 prostate is -5.96% (active); in the test with K-562 leukemia, 14.2%; in the test on MALME-3M melanoma it was 80.2%; with MDA-MB-231 breast, 26.4%; in the test with SF-268 CNS, 18.7%; in the test on SF-295 CNS, 12.2%. The values for the growth in the test on SF-539 CNS and with M14 melanoma were 4.68% (active) and 12.7%, respectively.
As to `COc1cc(C2C3=C(COC3=O)Nc3c2ccc2c3CCCC2)cc2c1OCO2` (stereo unspecified), the growth was -24.7% (active) with DU-145 prostate; 12.7% in the test on K-562 leukemia; 92.1% in the test with MALME-3M melanoma; 6.67% (active) in the test on MDA-MB-231 breast; 8.63% (active) in the test with SF-268 CNS; 13.3% with SF-295 CNS. Moreover, the values for the growth with SF-539 CNS and in the test on M14 melanoma were 4.95% (active) and 13.3%, respectively.
As to `COc1cc(CNC(=O)CSc2nc3ccccc3c(=O)n2Cc2cc(OC)c(OC)c(OC)c2)cc(OC)c1OC`, the growth in the test on DU-145 prostate was 108%; with MALME-3M melanoma, 97.5%; in the test with MDA-MB-231 breast it was 94.4%; in the test with RXF 393 renal it was 97.4%; with SF-268 CNS, 97.5%; in the test on SF-295 CNS, 105%. For the same compound, the growth in the test on SF-539 CNS is 96.3%; in the test with UACC-257 melanoma, 94.2%; with M14 melanoma, 97.2%.
As to `COC(=O)C(CC(=O)c1ccc(-c2ccccc2)cc1)c1ccccc1` (stereo unspecified), the growth in the test with DU-145 prostate was 72.7%; with K-562 leukemia, 20.6%; with MDA-MB-231 breast it was 66.3%; with RXF 393 renal it was 56.5%; in the test on SF-268 CNS it was 88.7%; in the test with SF-295 CNS it was 58.6%. Moreover, the growth was 34.7% in the test on SF-539 CNS and 66.7% with UACC-257 melanoma.
As to `COc1ccc(/C=C/C(=O)c2ccc(B(O)O)cc2)cc1O`, the growth with DU-145 prostate was 75.6%; in the test with K-562 leukemia, 24.6%; with MDA-MB-231 breast, 90.8%; in the test on RXF 393 renal, 81.4%; in the test on SF-268 CNS, 81.6%; in the test on SF-295 CNS, 98.5%. The growth in the test with SF-539 CNS was 71.3%; with UACC-257 melanoma it was 94.3%; in the test on M14 melanoma it was 74.1%.
Take `CC(=O)Nc1ccc(S(=O)(=O)N2C(=O)CCC2C(=O)Nc2ccc(Br)cc2)cc1` (stereo unspecified): the growth in the test on DU-145 prostate was 44.2%; with K-562 leukemia, 0.475% (active); in the test on MDA-MB-231 breast, 34.4%; in the test with RXF 393 renal, 57.4%; in the test with SF-268 CNS, 47.6%; with SF-295 CNS, 13.1%. Besides, the growth in the test on SF-539 CNS was 42.1%; in the test on UACC-257 melanoma it was 30.4%; in the test with M14 melanoma, 36.9%.
Take `CCN(Cc1ccccc1)c1ccc(SC#N)cc1`: the growth in the test with DU-145 prostate was 98.3%; in the test with K-562 leukemia it was 41%; with MALME-3M melanoma it was 88%; in the test with RXF 393 renal, 47.6%; in the test on SF-268 CNS, 83.8%; with SF-295 CNS, 95.3%. In addition, the figures for the growth with SF-539 CNS, with UACC-257 melanoma and in the test on M14 melanoma were 82.2%, 107% and 89.2%, respectively.
Regarding `O=S(=O)(NCCNc1nccc(-c2c(-c3ccccc3)nc3sccn23)n1)c1ccc(O)cc1`, the growth is 46% in the test with DU-145 prostate; 35.9% with K-562 leukemia; 50% in the test with MDA-MB-231 breast; 45.9% with RXF 393 renal; 46.5% in the test on SF-268 CNS; 47.3% in the test with SF-295 CNS. In addition, the growth in the test with SF-539 CNS was 59.2%; with UACC-257 melanoma, 82.4%; with M14 melanoma, 35.7%.
For `Cn1c(C(N)=O)cc2c1-c1nc(NC3CCCCC3)ncc1CCC2`, the growth was 103% in the test on DU-145 prostate; 101% in the test on K-562 leukemia; 78.4% in the test with MDA-MB-231 breast; 59.5% in the test on RXF 393 renal; 84.8% with SF-268 CNS; 91.3% in the test on SF-295 CNS. In addition, the growth in the test with SF-539 CNS was 80.6%; in the test with UACC-257 melanoma it was 106%; in the test on M14 melanoma, 109%.
On to `O=[N+]([O-])c1cc(S(=O)(=O)OCC2CO2)ccc1Cl` (stereo unspecified), for which the growth is 101% in the test on DU-145 prostate; 98.1% in the test with MALME-3M melanoma; 132% in the test on MDA-MB-231 breast; 103% in the test with RXF 393 renal; 94.3% in the test with SF-268 CNS; 101% in the test on SF-295 CNS. Moreover, the results for the growth in the test on SF-539 CNS, in the test on UACC-257 melanoma and in the test on M14 melanoma were 106%, 100% and 95.1%, respectively.
As for `CC(=O)Nc1ccc(S(=O)(=O)NC(CCC(=O)Nc2ccc(Cl)cc2)C(=O)O)cc1` (stereo unspecified), the growth was 102% with DU-145 prostate; 77.4% in the test with K-562 leukemia; 95% in the test on MDA-MB-231 breast; 108% in the test on RXF 393 renal; 102% in the test on SF-268 CNS; 98.8% in the test with SF-295 CNS. Besides, the growth is 99.2% with SF-539 CNS, 98% in the test on UACC-257 melanoma and 99.2% in the test on M14 melanoma.
As to `CCCCC(N)(C(=O)O)C1CCCC1` (stereo unspecified), the growth is 122% in the test on DU-145 prostate; 127% with MALME-3M melanoma; 105% with MDA-MB-231 breast; 106% in the test with RXF 393 renal; 107% with SF-268 CNS; 98.8% with SF-295 CNS. Also, the growth with SF-539 CNS was 96.7%; with UACC-257 melanoma it was 87.2%; with M14 melanoma it was 107%.
